ST2 IL33 inh – inhibitors of human ST2 (IL1RL1) binding to IL-33, primary screen, biochemical, AlphaLISA. Interleukin-1 receptor-like 1 (Homo sapiens), Q01638. AlphaLISA ST2-Fc/biotin-IL-33 interaction, 1 h. inhibition, % for hits at 17 µM. 78,000 compounds, 2.3% hits; in the data active = inhibition above about 30%
Target sequence (Q01638 whole entry, looked up): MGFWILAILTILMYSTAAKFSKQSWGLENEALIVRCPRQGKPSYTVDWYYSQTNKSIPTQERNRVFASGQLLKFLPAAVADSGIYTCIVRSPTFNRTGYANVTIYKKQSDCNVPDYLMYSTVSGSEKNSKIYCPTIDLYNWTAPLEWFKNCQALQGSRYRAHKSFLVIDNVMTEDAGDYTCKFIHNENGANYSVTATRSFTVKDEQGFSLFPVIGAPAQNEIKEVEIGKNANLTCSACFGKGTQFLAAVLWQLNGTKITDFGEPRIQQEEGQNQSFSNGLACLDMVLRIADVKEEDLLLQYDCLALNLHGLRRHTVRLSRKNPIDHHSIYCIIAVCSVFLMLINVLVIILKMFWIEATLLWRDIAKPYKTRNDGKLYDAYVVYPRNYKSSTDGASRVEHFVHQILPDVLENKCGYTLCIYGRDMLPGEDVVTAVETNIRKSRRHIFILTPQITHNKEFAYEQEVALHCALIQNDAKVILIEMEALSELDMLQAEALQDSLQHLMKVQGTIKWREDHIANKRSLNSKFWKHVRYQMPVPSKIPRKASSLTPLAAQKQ
Numbers stand for hits; 0 = inactive. The full list was thinned out, with hits kept by preference.

SMILES	ST2 IL33 inh
COc1ccc(/C=C(/C#N)c2nc(-c3cccs3)cs2)cc1OC	49%
COc1ccccc1Cc1noc(COc2cccc(C)c2C)n1	0
CC1CC(C)CN(C(=O)c2ccc([N+](=O)[O-])cc2)C1 (centres undefined)	0
O=C1c2cccc([N+](=O)[O-])c2C(=O)N1C1C(=O)N(c2ccc(Cl)cc2)C1c1ccc(F)cc1 (centres undefined)	41%
O=c1[nH]c(Nc2ccc(Cl)cc2)nnc1Cc1ccccc1	0
Cc1nnc(NC(=O)c2ccc(C(C)C)cc2)s1	92.0%
COc1ccccc1Cc1nc(-c2ccc([N+](=O)[O-])cc2)no1	30%
O=C(O)CCC(=O)Nc1ccc(C(=O)O)cc1	0
Cc1ccc(NCC2OCc3ccccc3CO2)cc1	97%
COc1cc(NC(=O)NC[C@H]2O[C@@H](CO)[C@@H](O)[C@H]2N2CCN(C)CC2)cc(OC)c1	0
CN1C[C@@H](NC(=O)C2CCCCC2)C[C@H]1c1nc(-c2ccccc2)no1	0
CCn1cc(C(=O)N2CCCC2)c(=O)c2cc(S(=O)(=O)N3CCc4ccccc4C3)ccc21	0
CC(=O)Nc1ccc(S(=O)(=O)N(CCCN2CCOCC2)Cc2cccs2)cc1	0
O=C(CN1C(=O)C(=O)c2ccccc21)Nc1ccc(Br)cc1	0
O=C1CC(Nc2ccccc2)C(=O)N1c1ccc(Br)cc1 (centres undefined)	0
NC(=O)CCNC(=O)C1=C[C@@H](NC(=O)Cc2cccs2)[C@@H](O)[C@H](O)C1	0
CCOC(=O)c1c(-c2ccccc2)csc1NC(=O)CCCn1nc(C)c([N+](=O)[O-])c1C	0
COc1ccc2oc(=Nc3ccc(C(C)=O)cc3)c(C(N)=O)cc2c1	40%
COc1ccc(-n2ncc3c(NCc4cccc(Cl)c4)ncnc32)cc1	0
O=C(NC1CCCCC1)c1ccc(Cl)cc1	0
CCOC(=O)c1ccc2c(c1)NC(=O)c1ccccc1S2	0
Nc1n[nH]c(-c2cccc([N+](=O)[O-])c2)n1	0
O=[N+]([O-])c1cccc(-c2noc(-c3ccc(I)cc3)n2)c1	0
O=C(CCCNS(=O)(=O)c1cccs1)N1CCN(c2ccccc2)CC1	0
c1cn(-c2ccc(-c3noc([C@@H]4CCCN4)n3)cn2)cn1	0
SMILES	ST2 IL33 inh
Cc1ccc(NC(=O)C(c2ccccc2)c2ccccc2)c([N+](=O)[O-])c1	41%
Cc1ccc(NCc2ccncc2)cc1	0
CCn1ncnc1CN1CCC(Cc2nn(C)c(=O)n2CC)CC1	0
CN(Cc1ccccc1)C(=O)CN(c1cccc(Cl)c1Cl)S(=O)(=O)c1ccccc1	0
O=C1OC(c2ccccc2Cl)=N/C1=C\C=C\c1ccccc1	34.0%
N#CC(NC(=O)c1ccc(Cl)cc1)=C(Cl)Cl	0
CC(Oc1ccccc1)C(=O)N1CCN(c2ccc([N+](=O)[O-])cc2)CC1 (centres undefined)	48%
O=C(CN1CCN(Cc2ccccc2F)S1(=O)=O)Nc1ccccc1	0
COc1cccc(CNS(=O)(=O)c2cccc3cccnc23)c1	0
Cc1ccc(CNC(=O)c2cc(-c3ccc(Cl)s3)nc3ccccc23)o1	0
CC(C)(O)C1Oc2cc3oc(=O)ccc3cc2C1O[C@@H]1O[C@H](CO)[C@@H](O)[C@H](O)[C@H]1O (some centres undefined)	0
Cc1ccc(CNS(=O)(=O)NCc2ccccc2)c(F)c1F	0
CC1=NN(c2ccc(Br)cc2)C(=O)/C1=C\c1ccc(N(C)C)c([N+](=O)[O-])c1	0
Cc1ccccc1C(CNC(=O)c1cn2cccnc2n1)N(C)C (centres undefined)	0
CCc1ccccc1NC(=O)C(C)N(c1ccc(OC)cc1)S(C)(=O)=O (centres undefined)	0
Cc1cccn2c(=O)c(C=NCc3ccccc3)c(NCCO)nc12	0
COc1ccccc1NC(=O)C1=C(C)Nc2nnnn2C1c1ccc(Br)cc1 (centres undefined)	0
Cc1ccc(C(=O)N[C@@H]2C=C(C(=O)NCCC(N)=O)C[C@@H](O)[C@@H]2O)cc1	0
CCN(c1ccccc1)S(=O)(=O)c1cc(OC)ccc1OC	0
O=C(O)c1cccc(NC(=O)c2ccc(-c3ccccc3)cc2)c1	0
COc1cccc(-c2cc(C(=O)N3CCC4(CCCNC4)C3)[nH]n2)c1 (centres undefined)	0
Cc1ccccc1-c1ncc(CNCCn2nnc3ccccc32)s1	0
COc1ccc(Br)c(C2Oc3nc(SC)nnc3-c3ccccc3N2C(C)=O)c1 (centres undefined)	0
COc1ccc(/C=C2\N=C(c3cccc(I)c3)OC2=O)cc1[N+](=O)[O-]	0
Clc1ccc(-c2nc3cnccn3c2Nc2ccc3c(c2)OCCO3)s1	0
SMILES	ST2 IL33 inh
COc1ccccc1Cc1nc(-c2cccc([N+](=O)[O-])c2)no1	32%
CC(=O)c1cccc(OCc2cc(C(=O)N(C)C(C)c3ccncn3)no2)c1 (centres undefined)	0
CC1CC(C)CN(S(=O)(=O)c2ccc(Cl)cc2)C1 (centres undefined)	0
CN1CCN(C(=O)c2cnc(N3CCN(c4ccccn4)CC3)c3ccccc23)CC1	0
COc1ccc(Nc2nnc(-c3cc4cc(OC)ccc4oc3=O)s2)cc1	0
CCOc1ccc(C2Nc3ccccc3NC3=C2C(=O)CCC3)cc1 (centres undefined)	0
CN1C[C@@H](NC(=O)Nc2ccccc2)C[C@H]1c1nc(-c2ccc(OC(F)(F)F)cc2)no1	0
FC(F)(F)C1CN(c2nnnn2-c2ccc(-c3ccccc3)cc2)CCO1 (centres undefined)	0
COc1cc(C2NC(=O)CCC2[N+](=O)[O-])cc(Cl)c1O (centres undefined)	0
Cc1c(Cl)cccc1NS(=O)(=O)c1ccc2[nH]cc(C(=O)NCC3CCCO3)c(=O)c2c1 (centres undefined)	0
CC(C)c1ccc(N(C(=O)COc2ccc(Cl)cc2)C2C=CS(=O)(=O)C2)cc1 (centres undefined)	0
N=c1c2c(-c3ccccc3)c(-c3ccccc3)n(Cc3ccco3)c2ncn1Cc1ccco1	31.0%
O=C(CN1CCCC1=O)N1CCC(CO)(Cc2ccccc2)CC1	0
O=C1[C@@H]2C3c4ccccc4C(Br)(c4ccccc43)[C@@H]2C(=O)N1c1ccc([N+](=O)[O-])cc1	34%
CC(=O)Nc1ccc(N=Cc2ccccc2O)cc1	0
CC(=O)c1ccc(C(=O)Nc2ccc(N3CCOCC3)cc2)cc1	0
Cc1cccc(N(C)C(=O)CCS(=O)(=O)c2cccc3nsnc23)c1	0
O=[N+]([O-])c1ccc(Cl)c(N=Cc2ccc(Br)c([N+](=O)[O-])c2)c1	0
O=C1C(=O)N(CCc2ccccc2)C(c2ccc(Cl)cc2)C1=C(O)c1ccccc1 (centres undefined)	0
O=S(=O)(Cc1noc([C@@H]2C[C@@H](O)CN2Cc2cc3ccccc3o2)n1)c1ccc(F)cc1	0
Nc1ccc(-c2c3ccccc3nc3cc(N)ccc23)cc1	61%
Cc1ccc(S(=O)(=O)N2CCc3ccccc32)cc1C(N)=O	0
COc1ccc(Nc2ncnc3c2cnn3-c2cccc(C)c2)cc1Cl	0
